Data published in PubChem BioAssay (Tox21).
Records with an inconclusive call do not appear. Activity calls are given as the source filed them. The call rests on the fitted dose curve.

Legend:
[1] = molecular target: Acetylcholinesterase (Homo sapiens) (UniProt P22303); assay: Acetylcholinesterase (AChE) small molecule antagonists: colormetric cell-based qHTS assay (AID 1347395); further: nearly all actives have a fitted effect of over 30% in size
Outline: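 SH-SY5Y cells, plated overnight at 37 C, were exposed to compounds for 30 min at 37 C and 5% CO2. Acetylthiocholine plus DTNB was then added, and thiocholine from endogenous AChE was quantified colorimetrically after 90 min at 37 C.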

[2] = molecular target: Acetylcholinesterase (Homo sapiens) (UniProt P22303); assay: Acetylcholinesterase (AChE) small molecule antagonists: enzyme-based qHTS assay (AID 1347397); settings: Potency: AChE enzyme activity inhibition; outcome: AChE enzyme activity inhibition; further: nearly all actives have a fitted effect of over 55% in size
Outline: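 First, recombinant human AChE (50 mU/mL as dispensed) received test compound or DMSO. Second, plates stood 30 min at room temperature. Third, DTNB and acetylthiocholine were added, followed by 10 min at room temperature and colorimetric detection.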

[3] = molecular target: Acetylcholinesterase (Homo sapiens) (UniProt P22303); assay: Acetylcholinesterase (AChE) small molecule antagonists: fluorescence cell-based qHTS assay (AID 1347398); settings: Potency: AChE activity; outcome: AChE activity; further: nearly all actives have a fitted effect of over 50% in size
Outline: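 Homogeneous quantitative HTS format. SH-SY5Y cells seeded at 2,000 per well settle overnight at 37 C. Compound pretreatment runs 30 min (37 C, 5% CO2); substrate/probe mix then reacts 40 min at RT before reading 490/520 nm.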

[4] = molecular target: Acetylcholinesterase (Homo sapiens) (UniProt P22303); assay: Acetylcholinesterase (AChE) small molecule antagonists: enzyme-based qHTS assay with human liver microsomes (AID 1347399); settings: Potency: qHTS inhibition; outcome: qHTS inhibition; further: nearly all actives have a fitted effect of over 60% in size
Outline: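 Recombinant human AChE (50 mU/mL in the enzyme mix) and human liver microsomes (0.25 mg/mL final) were preincubated with compound and NADPH (0.25 mg/mL final) for 30 min at 37 C. Acetylthiocholine/DTNB was then added; thiocholine was read colorimetrically after 10 min at room temperature.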

Measured: Potency

Sequence of Acetylcholinesterase (Homo sapiens) (P22303 whole entry, looked up): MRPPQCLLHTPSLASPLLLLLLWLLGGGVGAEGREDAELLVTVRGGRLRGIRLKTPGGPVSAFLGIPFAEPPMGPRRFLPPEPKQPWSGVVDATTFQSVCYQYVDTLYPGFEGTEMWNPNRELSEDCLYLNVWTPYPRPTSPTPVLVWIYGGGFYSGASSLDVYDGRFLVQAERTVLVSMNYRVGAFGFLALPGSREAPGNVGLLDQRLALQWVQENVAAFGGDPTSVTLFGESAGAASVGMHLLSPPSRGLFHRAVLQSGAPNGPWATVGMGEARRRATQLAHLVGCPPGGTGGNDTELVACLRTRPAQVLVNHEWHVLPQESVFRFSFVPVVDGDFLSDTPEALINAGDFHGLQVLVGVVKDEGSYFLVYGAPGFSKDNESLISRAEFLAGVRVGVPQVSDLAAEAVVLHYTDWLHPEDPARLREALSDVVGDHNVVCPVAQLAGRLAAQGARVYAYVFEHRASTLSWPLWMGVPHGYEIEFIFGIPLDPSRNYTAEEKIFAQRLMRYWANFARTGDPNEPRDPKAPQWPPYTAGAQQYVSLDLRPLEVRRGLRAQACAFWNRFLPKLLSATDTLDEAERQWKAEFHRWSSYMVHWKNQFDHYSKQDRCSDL

Cc1cscn1
inactive: all assays above

CCCCCCCCO[C@@H]1O[C@H](CO)[C@@H](O)[C@H](O)[C@H]1O
inactive: all assays above

O=[N+]([O-])c1cncn1CCN1CCOCC1
inactive: all assays above

O=C(O)c1ccccc1C(=O)Nc1ccc(S(=O)(=O)Nc2nccs2)cc1
inactive: all assays above

O=C(OC(=O)c1ccccc1)c1ccccc1
inactive: all assays above

C=CC(C)=CCC=C(C)C
inactive: all assays above

CC1(C)C(=O)C(C)(C)C1=O
inactive: all assays above

Cc1cccc(C)c1NC(=O)c1ccccc1C(=O)O
inactive: all assays above

CCN(CC)c1ccc(C(=C2C=CC(=[N+](CC)CC)C=C2)c2cc(S(=O)(=O)O)ccc2S(=O)(=O)[O-])cc1
inactive: all assays above

COc1ccccc1N1CCN(CC(O)COc2cc(OC)c(OC)c(OC)c2)CC1 (stereo not given)
inactive: all assays above

CCCCCCOC(=O)CCC
inactive: all assays above

O=C(O)CNC(=O)c1ccccc1I
inactive: all assays above

O=C(O)c1c(O)c(-c2ccccc2)nc2ccccc12
inactive: all assays above

Nc1ccc(F)cc1F
inactive: all assays above

CCCCC1C(=O)N(c2ccccc2)N(c2ccc(O)cc2)C1=O (stereo not given)
inactive: all assays above

COc1cc(C(=O)NC2CCCNC2)cc(OC)c1OC (stereo not given)
inactive: all assays above

FC(F)OC(Cl)C(F)(F)F (stereo not given)
inactive: all assays above

CCc1cccc(CC)c1NC(=O)CN(CC(=O)O)CC(=O)O
inactive: all assays above

CC(C)(COC(=O)c1ccccc1)COC(=O)c1ccccc1
inactive: all assays above

C=C1C[C@@]23CC[C@H]4[C@@](C)(CCC[C@@]4(C)C(=O)O[C@@H]4O[C@H](CO)[C@@H](O)[C@H](O)[C@H]4O)[C@@H]2CC[C@]1(O[C@@H]1O[C@H](CO)[C@@H](O)[C@H](O[C@@H]2O[C@H](CO)[C@@H](O)[C@H](O)[C@H]2O)[C@H]1O[C@@H]1O[C@H](CO)[C@@H](O)[C@H](O)[C@H]1O)C3
inactive: all assays above

COC(=O)C1=C(C)NC(C)=C(C(=O)OC(C)(C)CN(C)CCC(c2ccccc2)c2ccccc2)C1c1cccc([N+](=O)[O-])c1 (stereo not given)
inactive: all assays above

COC(=O)c1ccccc1Cl
inactive: all assays above

CCO[Si](CCC1CCC2OC2C1)(OCC)OCC (stereo not given)
inactive: all assays above

CCCN(CCC)c1c([N+](=O)[O-])cc(C(F)(F)F)c(N)c1[N+](=O)[O-]
inactive: all assays above

CC(C)(C)c1csc(-c2cc3cc(OCc4ccccc4CC(=O)O)ccc3o2)n1
inactive: all assays above

Cc1nnc(SCC2=C(C(=O)O)N3C(=O)[C@@H](NC(=O)Cn4cnnn4)[C@H]3SC2)s1
inactive: all assays above

CC(C)(C)OC(=O)N1C[C@@H](F)C[C@H]1C(=O)O
inactive: all assays above

CC(=O)Nc1ccc(S(=O)(=O)Nc2cc(C)on2)cc1
inactive: all assays above

O=P(O)(O)OCC(O)CO (stereo not given)
inactive: all assays above

C=C(C)C1CCC(C)(O)CC1 (stereo not given)
inactive: all assays above

CCOC(=O)c1nc(C(Cl)(Cl)Cl)n(-c2ccc(Cl)cc2Cl)n1
inactive: all assays above

CCOC(=O)CC
inactive: all assays above

CCCCOc1ccc(N)cc1
inactive: all assays above

CC1=CC(=O)[C@H]2C[C@@H]1C2(C)C
inactive: all assays above

CCn1nc(Cc2ccccc2)cc1C1CCN(C[C@H]2C[C@H](N(C)[C@@H](C(=O)O)C(C)C)C[C@@H]2c2cccc(F)c2)CC1
inactive: all assays above
